Measured values reported in PubChem BioAssay (NCATS).
Inconclusive results are not listed. Active and inactive are the calls of the source. Unless noted, calls follow the shape of the dose curve; as a rule, active = well fitted curve in the direction sought with a large enough effect; inconclusive = small, poorly fitted or top-dose-only effect, or another doubt; inactive = no such curve, though single readings can be large; an effect the other way counts as inactive or inconclusive.

Experiments:
[1] = Cytometric Cell-Based qHTS for Inhibitors of the mTORC1 Signaling Pathway in MEF (Tsc2-/-, p53-/-) Cells (AID 2660);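 also: Tsc2 and p53 null MEFs carrying empty vector with compound for 24 h; percent of cells above a phospho-rpS6 to PI ratio cutoff in each well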
Procedure, shortened: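 Cells are plated, treated with compound for 24 hrs at 37 degree Celsius, then fixed, blocked and immunostained for phospho-rpS6 Ser235/236. Propidium iodide counterstain follows. Per-well % positive cells is derived from the PI-normalized phospho-S6 signal.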

[2] = High Content Imaging Cell-Based qHTS for Inhibitors of the mTORC1 Signaling Pathway in MEF (Tsc2-/-, p53-/-) Cells (AID 2666); details: at 38.3 µM (top of the series);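 also: percent of cells scored positive for phospho-rpS6 Ser235/236 immunostaining by imaging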
Procedure, shortened: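 Tsc2-/-, p53-/- MEFs (empty-vector stable) grown in DMEM + 10% FBS were exposed to compounds for 24 hrs at 37 degree Celsius, fixed, and stained with Alexa-488 anti-phospho-rpS6 Ser235/236 plus Hoechst. Imaging gave the percentage of positive cells per well.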

[3] = High Content Imaging Cell-Based qHTS for Inhibitors of the mTORC1 Signaling Pathway in MEF Cells (AID 2667);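 also: Tsc2-/- p53-/- MEFs stably re-expressing wild-type Tsc2 exposed 24 h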
Procedure, shortened: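 Tsc2-/-, p53-/- MEFs stably re-expressing WT Tsc2, grown in DMEM + 10% FBS, were treated with compounds for 24 hrs at 37 degree Celsius, fixed, and stained with Alexa-488 phospho-rpS6 Ser235/236 antibody plus Hoechst; results given as % positive cells.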

[4] = Cytometry Cell-Based qHTS for Inhibitors of the mTORC1 Signaling Pathway in MEF cells (AID 2668);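 also: Tsc2-/- p53-/- mouse embryonic fibroblasts stably re-expressing wild-type Tsc2; percent cells positive for phospho-rpS6 Ser235/236 relative to propidium iodide stain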
Procedure, shortened: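 Phospho-rpS6 (Ser235/236) immunofluorescence over PI signal, scored as % positive cells using thresholds from 7.5 nM rapamycin and DMSO wells, after 24 h compound exposure of WT-Tsc2-rescued Tsc2-/-, p53-/- MEFs. PI cell count recorded for viability.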

[5] = molecular target: Ubiquitin carboxyl-terminal hydrolase 2 (Homo sapiens) (UniProt O75604); test: qHTS Validation Assay for Inhibitors of Ubiquitin-specific Protease USP2a Using CHOP2 as the Reporter (AID 463106)
Procedure, shortened: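 Readout was coupled fluorescence (Ex 485/Em 531 nm), read 60 min after adding 25 nM final Ub-CHOP2 and 25 nM reporter substrate. Beforehand, 10 nM final USP2 core had 30 min at RT with compound in pH 8.0 buffer. Curves were fitted after normalization to NEM and flagged for artifacts using time-zero reads.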

[6] = molecular target: Tumor susceptibility gene 101 protein (Homo sapiens) (UniProt Q99816); test: qHTS Validation Assay for Iinhibitors of HIV-1 Budding by Blocking the Interaction of PTAP/TSG101 (AID 485342; calls by dose curve)
Procedure, shortened: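 Fluorescence polarization of 50 nM FITC-PTAP peptide bound to 10 uM Tsg101 binding domain was read after 20 min room-temperature incubation with compounds, in 10 mM HEPES pH 7.5, 0.15 M NaCl, 0.01% Tween 20.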

[7] = qHTS Validation Assay to Find Inhibitors of Chronic Active B-Cell Receptor Signaling (AID 485345; active = well fitted curve in the direction sought with a large enough effect in the main read-out, with a control signal flat, not every such curve was filed as active)
Procedure, shortened: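 Read-out: ratio of filter-corrected green (IkappaBalpha fusion) to red (native) luciferase signal in doxycycline-induced TMD8 cells after 4 h at 37C. Titration spanned 46 uM–3 nM; Data were normalised to basal cells and 10 uM MG-132 wells.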

[8] = molecular target: Beta-2 adrenergic receptor (Homo sapiens) (UniProt P07550); test: qHTS validation assay of beta-arrestin-biased ligands of beta2-adrenergic receptor (AID 485366)
Procedure, shortened: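 Compound series up to 46 microM applied to beta2-AR/beta-arrestin Tango cells, 18 hr, 37 degrees C, 5% CO2. Read-out: tTA-driven luciferase luminescence, converted to %Activity; concentration-response curves assigned curve classes.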

[9] = molecular target: Thioredoxin reductase 1, cytoplasmic (Rattus norvegicus) (UniProt O89049); test: qHTS Assay for Substrates of Mammalian Selenoprotein Thioredoxin Reductase 1 (TrxR1) (AID 488772);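 also: a drop in NADPH fluorescence below the no-compound background marks a TrxR1 substrate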
Procedure, shortened: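 In this dual-purpose format, potential substrates are identified from the first fluorescence read after selenite addition, not from the 8-minute delta. Rat enzyme is preincubated with NADPH and then with compound at ~22 deg C.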

[10] = molecular target: Thioredoxin reductase 1, cytoplasmic (Rattus norvegicus) (UniProt O89049); test: qHTS Assay for Inhibitors of Mammalian Selenoprotein Thioredoxin Reductase 1 (TrxR1) (AID 488773); details: Potency: inhibition; also: potency is read from the fitted curve at half-maximal effect; nearly all actives have a fitted effect of over 40% in size
Procedure, shortened: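 Inhibition is scored from the loss of NADPH fluorescence between first and last reads of an 8-min kinetic run. Selenite (400 uM) was the substrate, added after 15 min compound preincubation at room temperature.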

[11] = molecular target: M-phase phosphoprotein 8 (Homo sapiens) (UniProt Q99549); test: qHTS Validation Assay for Inhibitors for MPP8 Chromodomain Interactions with Methylated Histone Tails (AID 488949); also: potency is read from the fitted curve at half-maximal effect; nearly all actives have a fitted effect of over 55% in size
Procedure, shortened: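 AlphaScreen proximity signal from streptavidin donor and Ni-chelate acceptor beads (10 ug/mL each) reported binding of MPP8 to trimethyl-K9 H3(1-18) peptide, both at 50 nM. The complex formed 30 min before a 30 min compound exposure at room temperature, in PBS pH 7.4.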

[12] = molecular target: Chromobox protein homolog 1 (Homo sapiens) (UniProt P83916); test: qHTS Validation Assay for Inhibitors of HP1-beta Chromodomain Interactions with Methylated Histone Tails (AID 488953); also: potency is read from the fitted curve at half-maximal effect; nearly all actives have a fitted effect of over 50% in size
Procedure, shortened: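 AlphaScreen proximity signal from streptavidin donor and nickel chelate acceptor beads (final 10 ug/mL) after 30 min dark incubation. Compounds had 30 min at room temperature with preformed complex of 50 nM HP1-beta and 50 nM b-H3(1-18)K9me3 in PBS pH 7.4 with 0.01% Tween-20.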

[13] = molecular target: D(1A) dopamine receptor (Homo sapiens) (UniProt P21728); test: HTS Assay for Allosteric Agonists of the Human D1 Dopamine Receptor: Primary Screen for Agonists (AID 488981)
Procedure, shortened: (§1)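 Calcium flux in an inducible, force-coupled HEK293 Trex D1 line (overnight at 30 C): agonist mode is the 180 s kinetic read after compound; potentiator mode is the following 180 s read after dopamine at EC20.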

[14] = molecular target: D(1A) dopamine receptor (Homo sapiens) (UniProt P21728); test: HTS Assay for Allosteric Agonists of the Human D1 Dopamine Receptor: Primary Screen for Potentiators (AID 488982)
Procedure, shortened: as §1

[15] = molecular target: D(1A) dopamine receptor (Homo sapiens) (UniProt P21728); test: HTS Assay for Allosteric Agonists of the Human D1 Dopamine Receptor: Primary Screen for Antagonists (AID 488983);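 also: calcium flux response to an EC80 dopamine challenge measured with no-wash dye; nearly all actives have a fitted effect of over 65% in size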
Procedure, shortened: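 Calcium-flux read-out in inducible HEK293 T-REx cells expressing D1, dye-loaded 30–90 min at room temperature. Kinetic reads: 180 s after compound (agonist phase), then 180 s after an EC80 dopamine challenge.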

[16] = Validation screen for small molecules that induce genotoxicity in human embryonic kidney (HEK293T) cells expressing luciferase-tagged ELG1 (AID 493106)
Procedure, shortened: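 ELG1-luciferase reporter readout (ONE-Glo, 30 min, room temperature) after 16 hr compound treatment at 37 °C of HEK293T cells at 2,000 per well. Rising luminescence flags genotoxic stress.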

[17] = molecular target: ATPase family AAA domain-containing protein 5 (Homo sapiens) (UniProt Q96QE3); test: Validation screen for small molecules that inhibit ELG1-dependent DNA repair in human embryonic kidney (HEK293T) cells expressing luciferase-tagged ELG1 (AID 493107);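 also: inhibitors lower the ELG1-luciferase luminescence signal; nearly all actives have a fitted effect of over 70% in size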
Procedure, shortened: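 Luciferase read-out, ONE-Glo, 30 min at room temperature, follows 16 h co-exposure at 37 C of compound and the DNA-damaging agent 5-fluorouridine. Cells: HEK293T with ELG1-luciferase fusion, 2,000 per well, DMSO as vehicle.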

[18] = molecular target: phosphoglycerate mutase (Leishmania major) (UniProt Q4Q090); test: qHTS Validation Assay to Find Inhibitors of Phosphoglycerate Mutase (AID 504548)
Procedure, shortened: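 Luminescent end-point read-out via Kinase-GloPlus after a 10-minute development. Reaction: 1.25nM Leishmania major PGAM with substrate and compound, 45 minutes at room temperature in TEA buffer (pH 7.6) with MgCl2 and Tween-20.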

[19] = NS1 protein of Zika virus - qHTS assay to identify small molecule inhibitors in human HEK 293 cells (AID 1347053); also: nearly all actives have a fitted effect of over 55% in size
Procedure, shortened: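 TR-FRET signal from two anti-ZIKV NS1 antibodies quantified NS1 in HEK 293 cells 24 h after MR766 infection at MOI = 0.5; compounds were added 1 h before virus. Uninfected cells and infected cells defined the NS1 normalization range.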

[20] = molecular target: T1, Tyrosine-protein phosphatase non-receptor type substrate 1 (Homo sapiens) + Leukocyte surface antigen CD47 (Homo sapiens) (UniProt P78324+Q08722); test: CD47-SIRPalpha protein protein interaction - HTRF assay qHTS validation (AID 1347058; active = well fitted curve in the direction sought with a large enough effect in the signal ratio, not every such curve was filed as active; the % refers to the signal ratio)
Procedure, shortened: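 Soluble extracellular domains (6His-CD47, Avi-tag-biotinylated SIRPalpha) in PBS pH 7.4 with 0.05% IGEPAL CA-630. Compounds were preincubated 30 min at RT with CD47 and anti-His-Eu, then SIRPalpha and SAV-XL665 were added. TR-FRET 665/615 ratio.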

[21] = molecular target: T1, Tyrosine-protein phosphatase non-receptor type substrate 1 (Homo sapiens) + Leukocyte surface antigen CD47 (Homo sapiens); test: CD47-SIRPalpha protein protein interaction - Alpha assay qHTS validation (AID 1347059);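 also: bead proximity luminescence from CD47 binding SIRPalpha after compound preincubation with SIRPalpha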
Procedure, shortened: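 AlphaScreen signal between CD47-His (12.5 nM) and biotin-SIRPalpha (25 nM) soluble extracellular domains, bead-captured via Ni-NTA and streptavidin. Compounds, in 7-point titrations, met SIRPalpha 30 min before CD47; PBS pH 7.4 with 0.05% IGEPAL.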

[22] = molecular target: N-terminal Xaa-Pro-Lys N-methyltransferase 1 (Homo sapiens) (UniProt Q9BV86); test: qHTS Assay for Inhibitors of N-terminal methyltransferase 1 (NTMT1): LOPAC validation of the NTMT1 SAHH-coupled ThioGlo3 Assay (AID 1347143);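 also: SAH from peptide methylation measured as thiol fluorescence via SAHH coupling and ThioGlo3; potency is read from the fitted curve at half-maximal effect; nearly all actives have a fitted effect of over 70% in size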
Procedure, shortened: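 NTMT1 125nM + cpds (various conc.), 1 min RT; add SAM 100uM/SAHH 10uM/ThioGlo3 15uM (addition mix). SAHH-coupled thiol detection, Ex340/Em450, t0 and 30 min RT; signal normalized to background. LOPAC 1280-cpd pilot.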

[23] = tested on: Zika virus NS2B-NS3 protease (unlinked); test: Optimization of GU AMC qHTS for Zika virus inhibitors: Unlinked NS2B-NS3 protease assay (AID 1347151); also: nearly all actives have a fitted effect of over 80% in size
Procedure, shortened: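 Fluorescence gain (340/450 nm) over 15 min at room temperature, ~20% conversion, gave percent inhibition fitted to a 4-parameter Hill equation; enzyme was unlinked NS2B-NS3 (25 nM final), pH 8.0 Tris buffer.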

[24] = qHTS to identify inhibitors of the type 1 interferon - major histocompatibility complex class I in skeletal muscle: primary screen against the NCATS LOPAC collection (AID 1347405);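 also: lytic HiBiT luminescence reporting HLA-B protein level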
Procedure, shortened: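 After 24 h at 37 C with compounds (7-point, 1:4.3 dilutions, 46 uM top final) plus 4 ng/ml IFN-beta, luminescence from lytic HiBiT detection was measured. HLA-B*08:01 in C25cl48 myoblasts carried an endogenous C-terminal HiBiT tag; medium lacked dexamethasone.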

[25] = qHTS for inhibitors of adenylyl cyclases using a fission yeast platform: a pilot screen against the NCATS LOPAC library (AID 1347410)
Procedure, shortened: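 GFP from fbp1-GFP reporter, read by Acumen laser cytometry, indicates AC inhibition in fission yeast expressing AC9, GNAS and PDE4D2. Cells grown 18 h in the dark at 30C with compounds, final up to 57 uM.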

[26] = molecular target: Calcium and integrin-binding protein 1 (Homo sapiens) (UniProt Q99828); test: Validation qHTS for Identification of Calcium Integrin Binding protein 1 (CIB1) Competitor (AID 1508618)
Procedure, shortened: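 Displacement of FITC-alphaIIb peptide (100 nM) from CIB1-GST (1 uM) is monitored by polarization in quantitative HTS format; buffer carries 5 mM CaCl2 and 125 mM NaCl at pH 7.4, incubations are at room temperature.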

[27] = molecular target: Metallo-beta-lactamase type 2 (Klebsiella pneumoniae) (UniProt C7C422); test: qHTS to identify inhibitors of the New Delhi Metallo-beta-lactamase (NDM): assay validation screen against the NCATS LOPAC Collection (AID 1794843); also: potency is read from the fitted curve at half-maximal effect
Procedure, shortened: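 Enzyme 2 nM final, 50 mM HEPES pH 7.0, 1 uM ZnSO4, 0.01% Tween20; cpds in DMSO, preincub w/ enzyme; + nitrocefin (50 uM stock); A485 at plateau; no-enzyme column as blank.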

[28] = molecular target: Glutathione peroxidase 1 (Homo sapiens) (UniProt P07203); test: Primary qHTS Assay for Inhibitors of Recombinant Selenoprotein Glutathione Peroxidase 1 (GPX1) (AID 1845191); also: nearly all actives have a fitted effect of over 65% in size
Procedure, shortened: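 NADPH consumption tracked by fluorescence at 340/450 nm between t=0 and t=15 min, room temperature. Final mix: 10 nM GPX1, 100 nM glutathione reductase, 1 mM GSH, 0.5 mM NADPH, 0.5 mM cumene hydroperoxide, 0.01% BSA; 30 min compound–enzyme preincubation.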

[29] = molecular target: Phospholipid hydroperoxide glutathione peroxidase GPX4 (Homo sapiens) (UniProt P36969); test: Primary qHTS Assay for Inhibitors of Recombinant Selenoprotein Glutathione Peroxidase 4 (GPX4) (AID 1845192); details: outcome: dose series up to 50 µM unless noted; also: nearly all actives have a fitted effect of over 65% in size
Procedure, shortened: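 NADPH consumption followed by fluorescence at 340/450 nm, t=0 and after 15 min at room temperature. Reaction started with cumene hydroperoxide (0.5 mM final) after 30 min compound–GPX4 preincubation; final 200 nM GPX4, 100 nM GR, 1 mM GSH, 0.5 mM NADPH.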

Measured: Potency

Chain of D(1A) dopamine receptor (Homo sapiens) (P21728 whole entry, looked up): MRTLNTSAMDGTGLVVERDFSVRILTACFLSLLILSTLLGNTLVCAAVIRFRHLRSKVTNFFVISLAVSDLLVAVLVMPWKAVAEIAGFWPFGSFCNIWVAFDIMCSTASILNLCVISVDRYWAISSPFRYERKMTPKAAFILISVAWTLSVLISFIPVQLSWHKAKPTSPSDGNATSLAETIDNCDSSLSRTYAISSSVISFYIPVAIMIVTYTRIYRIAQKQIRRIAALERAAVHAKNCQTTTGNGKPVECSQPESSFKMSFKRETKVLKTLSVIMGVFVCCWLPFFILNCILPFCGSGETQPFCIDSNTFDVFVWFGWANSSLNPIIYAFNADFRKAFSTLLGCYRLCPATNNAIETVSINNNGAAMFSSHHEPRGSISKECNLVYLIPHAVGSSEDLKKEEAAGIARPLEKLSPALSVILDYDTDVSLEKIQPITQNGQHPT
T1 sequence (P78324 whole entry, looked up, the tested form may be a part): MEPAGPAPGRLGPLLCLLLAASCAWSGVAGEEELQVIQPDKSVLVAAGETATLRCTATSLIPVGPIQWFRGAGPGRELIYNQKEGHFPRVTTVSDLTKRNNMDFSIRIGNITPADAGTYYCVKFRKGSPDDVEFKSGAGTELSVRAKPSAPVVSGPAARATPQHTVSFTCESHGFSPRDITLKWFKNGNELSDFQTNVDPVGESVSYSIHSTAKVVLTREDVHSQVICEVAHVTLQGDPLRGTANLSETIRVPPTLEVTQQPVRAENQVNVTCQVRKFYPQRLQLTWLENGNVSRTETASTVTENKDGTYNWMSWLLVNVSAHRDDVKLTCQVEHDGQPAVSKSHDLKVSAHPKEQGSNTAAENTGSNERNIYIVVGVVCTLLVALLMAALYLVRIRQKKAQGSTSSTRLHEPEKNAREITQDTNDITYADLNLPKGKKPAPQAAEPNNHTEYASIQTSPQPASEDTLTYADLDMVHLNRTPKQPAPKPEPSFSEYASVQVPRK
T1 sequence (Q08722 whole entry, looked up, the tested form may be a part): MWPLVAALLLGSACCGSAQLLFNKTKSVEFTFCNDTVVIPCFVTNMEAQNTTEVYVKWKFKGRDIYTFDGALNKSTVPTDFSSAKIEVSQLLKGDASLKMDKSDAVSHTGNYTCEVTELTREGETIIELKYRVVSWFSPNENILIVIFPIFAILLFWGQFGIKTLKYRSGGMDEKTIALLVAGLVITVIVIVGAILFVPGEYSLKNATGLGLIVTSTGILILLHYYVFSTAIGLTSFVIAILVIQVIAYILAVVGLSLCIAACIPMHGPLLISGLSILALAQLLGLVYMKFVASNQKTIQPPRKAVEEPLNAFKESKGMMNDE
Chain of Thioredoxin reductase 1, cytoplasmic (Rattus norvegicus) (O89049 whole entry, looked up): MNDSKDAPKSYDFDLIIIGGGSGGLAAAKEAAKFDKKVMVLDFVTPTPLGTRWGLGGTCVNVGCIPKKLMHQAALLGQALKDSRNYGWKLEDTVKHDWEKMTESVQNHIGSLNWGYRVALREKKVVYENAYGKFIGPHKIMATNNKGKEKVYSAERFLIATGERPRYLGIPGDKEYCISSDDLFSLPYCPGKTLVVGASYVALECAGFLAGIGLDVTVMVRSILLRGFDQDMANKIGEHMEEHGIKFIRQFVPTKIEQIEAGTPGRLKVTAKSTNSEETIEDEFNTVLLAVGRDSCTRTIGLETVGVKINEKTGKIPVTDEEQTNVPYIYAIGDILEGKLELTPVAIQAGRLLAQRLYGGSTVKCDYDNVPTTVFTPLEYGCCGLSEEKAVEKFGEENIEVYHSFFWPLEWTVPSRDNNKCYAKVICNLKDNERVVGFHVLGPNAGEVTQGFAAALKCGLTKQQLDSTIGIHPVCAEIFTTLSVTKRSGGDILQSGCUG
Chain of Calcium and integrin-binding protein 1 (Homo sapiens) (Q99828 whole entry, looked up): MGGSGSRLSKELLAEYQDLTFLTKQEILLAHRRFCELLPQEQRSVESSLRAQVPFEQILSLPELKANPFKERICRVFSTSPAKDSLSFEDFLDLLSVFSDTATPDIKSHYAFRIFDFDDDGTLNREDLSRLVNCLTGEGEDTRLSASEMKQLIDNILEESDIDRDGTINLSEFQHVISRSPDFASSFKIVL
Chain of N-terminal Xaa-Pro-Lys N-methyltransferase 1 (Homo sapiens) (Q9BV86 whole entry, looked up): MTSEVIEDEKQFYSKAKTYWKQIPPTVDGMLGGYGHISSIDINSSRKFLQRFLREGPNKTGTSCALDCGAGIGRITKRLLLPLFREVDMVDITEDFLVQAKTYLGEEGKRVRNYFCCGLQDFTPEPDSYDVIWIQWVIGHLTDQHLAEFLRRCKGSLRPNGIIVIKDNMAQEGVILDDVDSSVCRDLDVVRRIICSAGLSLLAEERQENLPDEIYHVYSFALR
Chain of Chromobox protein homolog 1 (Homo sapiens) (P83916 whole entry, looked up): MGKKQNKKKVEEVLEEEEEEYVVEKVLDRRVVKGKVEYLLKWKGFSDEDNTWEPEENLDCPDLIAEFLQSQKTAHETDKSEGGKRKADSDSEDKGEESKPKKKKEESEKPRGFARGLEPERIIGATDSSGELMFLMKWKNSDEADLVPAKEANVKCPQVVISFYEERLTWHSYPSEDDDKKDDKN
Chain of Beta-2 adrenergic receptor (Homo sapiens) (P07550 whole entry, looked up): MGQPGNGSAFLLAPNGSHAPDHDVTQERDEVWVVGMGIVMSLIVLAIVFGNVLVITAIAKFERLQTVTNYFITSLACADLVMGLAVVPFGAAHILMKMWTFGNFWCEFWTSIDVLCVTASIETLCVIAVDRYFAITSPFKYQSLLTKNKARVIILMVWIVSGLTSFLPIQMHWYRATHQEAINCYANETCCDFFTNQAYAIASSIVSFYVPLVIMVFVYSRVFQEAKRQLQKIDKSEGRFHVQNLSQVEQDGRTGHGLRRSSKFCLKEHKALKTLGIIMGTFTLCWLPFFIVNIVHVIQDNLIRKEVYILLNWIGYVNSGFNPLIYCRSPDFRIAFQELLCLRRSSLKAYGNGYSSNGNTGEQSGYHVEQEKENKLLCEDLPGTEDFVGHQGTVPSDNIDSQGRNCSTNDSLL
Chain of ATPase family AAA domain-containing protein 5 (Homo sapiens) (Q96QE3 whole entry, looked up, the tested form may be a part): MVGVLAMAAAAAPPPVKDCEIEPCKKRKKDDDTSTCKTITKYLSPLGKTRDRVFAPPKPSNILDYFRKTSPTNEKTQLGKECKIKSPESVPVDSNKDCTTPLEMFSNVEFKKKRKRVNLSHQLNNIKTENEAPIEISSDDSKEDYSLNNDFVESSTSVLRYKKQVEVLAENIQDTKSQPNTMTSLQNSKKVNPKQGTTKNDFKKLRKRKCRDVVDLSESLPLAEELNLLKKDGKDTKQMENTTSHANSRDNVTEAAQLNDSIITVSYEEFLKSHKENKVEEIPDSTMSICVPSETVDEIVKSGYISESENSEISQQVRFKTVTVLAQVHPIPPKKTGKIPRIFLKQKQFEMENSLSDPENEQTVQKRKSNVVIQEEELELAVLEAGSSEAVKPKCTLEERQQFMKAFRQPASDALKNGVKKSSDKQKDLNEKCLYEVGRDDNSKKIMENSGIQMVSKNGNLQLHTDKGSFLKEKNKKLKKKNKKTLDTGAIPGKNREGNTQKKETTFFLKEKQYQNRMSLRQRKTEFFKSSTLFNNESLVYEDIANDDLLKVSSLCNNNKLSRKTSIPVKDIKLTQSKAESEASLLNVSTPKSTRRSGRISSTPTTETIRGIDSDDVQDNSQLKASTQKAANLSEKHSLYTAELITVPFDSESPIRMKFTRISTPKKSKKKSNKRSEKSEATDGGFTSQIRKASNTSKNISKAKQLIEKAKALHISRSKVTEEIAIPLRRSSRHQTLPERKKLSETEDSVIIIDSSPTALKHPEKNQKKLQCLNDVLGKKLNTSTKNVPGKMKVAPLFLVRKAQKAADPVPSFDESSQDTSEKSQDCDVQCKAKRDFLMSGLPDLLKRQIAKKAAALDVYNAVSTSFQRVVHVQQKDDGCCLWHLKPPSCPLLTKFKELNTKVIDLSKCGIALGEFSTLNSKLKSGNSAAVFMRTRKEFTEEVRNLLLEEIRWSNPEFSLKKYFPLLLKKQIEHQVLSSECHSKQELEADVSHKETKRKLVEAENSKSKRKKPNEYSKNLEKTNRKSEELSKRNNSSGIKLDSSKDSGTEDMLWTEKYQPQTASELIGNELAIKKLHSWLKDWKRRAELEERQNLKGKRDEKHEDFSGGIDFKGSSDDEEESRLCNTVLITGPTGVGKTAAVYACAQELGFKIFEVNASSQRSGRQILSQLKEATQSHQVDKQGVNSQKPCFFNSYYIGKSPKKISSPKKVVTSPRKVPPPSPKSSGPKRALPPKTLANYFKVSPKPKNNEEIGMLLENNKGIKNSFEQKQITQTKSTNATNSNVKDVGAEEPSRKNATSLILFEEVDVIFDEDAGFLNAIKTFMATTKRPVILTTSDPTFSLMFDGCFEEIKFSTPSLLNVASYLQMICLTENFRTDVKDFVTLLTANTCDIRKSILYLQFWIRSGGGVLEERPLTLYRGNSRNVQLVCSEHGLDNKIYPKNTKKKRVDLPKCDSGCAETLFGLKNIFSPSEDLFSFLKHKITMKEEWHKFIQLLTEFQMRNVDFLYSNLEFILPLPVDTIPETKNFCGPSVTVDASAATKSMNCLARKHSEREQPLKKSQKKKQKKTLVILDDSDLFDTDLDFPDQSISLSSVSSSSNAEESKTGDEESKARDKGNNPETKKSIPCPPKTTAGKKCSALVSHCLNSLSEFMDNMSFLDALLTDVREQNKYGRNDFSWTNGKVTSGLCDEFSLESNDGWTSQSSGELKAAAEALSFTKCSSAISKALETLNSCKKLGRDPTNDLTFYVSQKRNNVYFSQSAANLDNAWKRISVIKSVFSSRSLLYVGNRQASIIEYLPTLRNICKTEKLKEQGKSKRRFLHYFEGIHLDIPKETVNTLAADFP
Chain of Phospholipid hydroperoxide glutathione peroxidase GPX4 (Homo sapiens) (P36969 whole entry, looked up): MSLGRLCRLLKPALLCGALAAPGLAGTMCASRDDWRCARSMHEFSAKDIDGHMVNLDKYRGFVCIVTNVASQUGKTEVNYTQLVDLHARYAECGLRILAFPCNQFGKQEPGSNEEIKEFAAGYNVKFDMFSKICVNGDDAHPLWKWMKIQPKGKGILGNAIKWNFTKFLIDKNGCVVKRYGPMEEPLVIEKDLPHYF

N.N.O=C(O)C1(C(=O)O)CCC1.[Pt+2]
inactive: [1] | [2] | [3] | [4] | [5] | [6] | [7] | [8] | [9] | [13] | [14] | [15] | [16] | [17] | [18] | [19] | [20] | [21] | [23] | [24] | [25] | [26] | [28] | [29]
active: [10] 0.267 µM | [11] 3.77 µM | [12] 20 µM | [22] 12.6 µM | [27] 3.98 µM
